Results on 39 compounds are retold here after PubChem BioAssay (NCATS).

Structures are written as SMILES. Records with an inconclusive call do not appear. Values without a mark were called inactive. Calls of active or inactive are those of the source. The call rests on the fitted dose curve.
Potency means the concentration at half of the fitted maximal effect.

For the assay, the target named is Cytochrome P450 1A2 (Homo sapiens) (UniProt P05177). Briefly: p450-cyp1a2 (AID 410).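 On activity change, negative = inhibition: -100% = full effect of reference inhibitor.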 The note with it: recombinant CYP1A2, luciferin-ME demethylation, luminescence; series mostly up to 57 µM; activity change, negative = inhibition: at the top concentration. The method, boiled down: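 Read-out is luminescence from luciferin produced by CYP1A2 demethylation of Luciferin-ME (100uM, at Km). Detection reagent stopped the 60 min NADPH-dependent reaction; signals were normalized to 57 uM furafylline.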
Chain of Cytochrome P450 1A2 (Homo sapiens) (P05177 whole entry, looked up): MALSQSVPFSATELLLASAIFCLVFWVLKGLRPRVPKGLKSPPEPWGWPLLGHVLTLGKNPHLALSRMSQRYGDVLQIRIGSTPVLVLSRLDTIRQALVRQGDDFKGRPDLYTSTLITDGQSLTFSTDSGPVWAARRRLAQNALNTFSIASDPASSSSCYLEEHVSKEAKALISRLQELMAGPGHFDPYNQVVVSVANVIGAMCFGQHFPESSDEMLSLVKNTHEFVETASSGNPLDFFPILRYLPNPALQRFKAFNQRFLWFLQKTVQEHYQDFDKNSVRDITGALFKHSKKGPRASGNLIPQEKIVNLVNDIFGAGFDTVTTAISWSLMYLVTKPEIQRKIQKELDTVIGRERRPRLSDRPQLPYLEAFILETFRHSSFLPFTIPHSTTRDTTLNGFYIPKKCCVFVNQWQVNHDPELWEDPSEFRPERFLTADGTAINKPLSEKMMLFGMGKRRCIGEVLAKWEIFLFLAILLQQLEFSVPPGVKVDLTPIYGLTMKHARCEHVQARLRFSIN
`CCCC[C@@H]1C[C@H]1C(NC(=O)c1cccnc1)c1ccc(Cl)cc1` (some centres undefined): the Potency was 7.94 µM (active). Take `COC(=O)[C@@H]1C[C@H]1[C@@H](NC(=O)c1cc(C)nn1C)c1ccccc1`: the Potency was 15.8 µM (active). Still for that read-out and setting: the figure for `COC(=O)[C@@H]1C[C@H]1[C@@H](NC(=O)c1cc(C)on1)c1ccccc1` is 20 µM (active); for `C[C@@H](C(=O)Nc1ccc2ccccc2c1)[C@@H]1C[C@@]1(C)[C@@H](NC(=O)c1ccncc1Cl)c1ccccc1` it is 25.1 µM (active). The same measure, in the same setting: as for `CCCC/C=C/C(NC(=O)c1ccco1)c1ccccc1` (centres undefined), the figure is 5.01 µM (active). Turning to `COC(=O)[C@@]1(Cc2ccc(OC)cc2)[C@H]2c3cc(C(=O)N4CCCC4)n(Cc4ccc(Cl)c(C(F)(F)F)c4)c3C[C@H]2CN1C(=O)c1ccccc1`, the Potency was 12.6 µM (active). In the case of `C[C@@]1(C(NC(=O)Cc2ccccc2)c2ccc(-c3ccccc3)cc2)C[C@H]1C1CCCCC1` (some centres undefined), the “activity change, negative = inhibition” value is 0.4%. Consider `O=C(NCc1nc2ccccc2[nH]1)[C@H]1C[C@@H]1[C@H](NP(=O)(c1ccccc1)c1ccccc1)c1ccccc1`, for which the Potency is 15.8 µM (active).

As for `CC1=C(C(=O)OCc2ccccc2)C(c2ccc([N+](=O)[O-])cc2)NC(=O)N1CCCCCC(=O)O` (centres undefined), the Potency is 15.8 µM (active). On to `COCC1C2CC[C@H]3C(OCc4ccc(F)cc4C(F)(F)F)OC[C@]4(C)[C@H]3C2=C(CN4C(=O)OC(C)(C)C)[C@H](C)C1COC` (some centres undefined), for which the Potency was 31.6 µM (active). Same read-out and setting: as for `CCCCCC1=C2CNC(C)(C(=O)OC)C=C2C(C)C1=O` (centres undefined), the figure is 25.1 µM (active); as for `C[C@@H](C(=O)NCCF)[C@H]1C[C@]1(C)[C@H](NC(=O)OCc1ccccc1)c1ccccc1`, 15.8 µM (active). As for `COC(=O)[C@@H]1C[C@H]1[C@@H](NC(=O)c1cccnc1)c1ccccc1`, the Potency was 12.6 µM (active). As to `COC(=O)[C@H]1C[C@@H]1[C@H](NC(=O)Oc1ccc(F)cc1)c1ccccc1`, the Potency was 1 µM (active). Take `COC(=O)C1CC1C(NC(=O)[C@H]1CCCCN1)c1ccccc1` (some centres undefined): the “activity change, negative = inhibition” value was -23.3%. Consider `O=C(NCc1cc(F)cc2c1OCCO2)[C@H]1C[C@@H]1[C@H](NP(=O)(c1ccccc1)c1ccccc1)c1ccccc1`, for which the Potency is 15.8 µM (active). The same measure, in the same setting: as for `CCCCCC1=C2CNC(CCC)(C(=O)OC)C=C2C(C)C1=O` (centres undefined), the figure is 31.6 µM (active); as for `C[C@@H](C(=O)Nc1ccc2ccccc2c1)[C@@H]1C[C@@]1(C)[C@@H](NS(=O)(=O)c1ccc2ccccc2c1)c1ccccc1`, 10 µM (active). Consider `C[C@@]1(C(NC(=O)c2cccs2)c2ccc(-c3ccccc3)cc2)C[C@H]1C1CCCCC1` (some centres undefined), for which the “activity change, negative = inhibition” value was -11%. With `C[C@@H](C(=O)Nc1ccc2ccccc2c1)[C@@H]1C[C@@]1(C)[C@@H](NC(=O)OCc1ccccc1)c1ccccc1`, the Potency was 15.8 µM (active). As to `O=C(NCCc1c[nH]c2ccccc12)[C@@H]1C[C@H]1[C@@H](NP(=O)(c1ccccc1)c1ccccc1)c1ccccc1`, the Potency is 15.8 µM (active). As for `COC(=O)[C@@H]1C[C@H]1[C@@H](NC(=O)c1cnccn1)c1ccccc1`, the Potency was 12.6 µM (active). The same measure, in the same setting: the figure for `C#CCCCC(=S)Nc1ccccc1` is 12.6 µM (active); for `CCCC/C=C/C(NC(=O)C(C)(C)C)c1ccccc1` (centres undefined) it is 20 µM (active); for `O=C(N[C@@H](c1ccccc1)[C@@H]1C[C@H]1C(=O)NCc1ccccn1)OCc1ccccc1` it is 10 µM (active). The same measure, in the same setting: the figure for `COC(=O)C1(C)C=C2C(=C(c3ccccc3)C(=O)C2C)CN1` (centres undefined) is 15.8 µM (active).

As to `C[C@H](CO)NC(=O)[C@H]1C[C@@H]1[C@H](NP(=O)(c1ccccc1)c1ccccc1)c1ccccc1`, the “activity change, negative = inhibition” value was -7.8%. On to `CCCC1(C(=O)OC)C=C2C(=C(C(C)C)C(=O)C2C)CN1` (centres undefined), for which the “activity change, negative = inhibition” value was -20.3%. For the compound `COC(=O)C1(Cc2ccccc2)C=C2C(=C(C)C(=O)C2C)CN1` (centres undefined), the Potency is 10 µM (active). On the same count and under the same terms, the figure for `COC(=O)C1(CC(C)C)C=C2C(=C(C(C)C)C(=O)C2C)CN1` (centres undefined) is 15.8 µM (active).

`COC(=O)[C@@]1(Cc2ccccc2)[C@H]2c3cc(C(=O)N4CCCC4)n(Cc4ccc(C)o4)c3C[C@H]2CN1C(=O)c1ccccc1`: the Potency is 12.6 µM (active). The same measure, in the same setting: the figure for `CCCc1cc2c(n1CCc1ccc(Cl)cc1)C(C)C1CN(C(=O)c3ccccc3)C(C)(C(=O)OC)C21` (centres undefined) is 25.1 µM (active). Turning to `CC(C)=C1C(=O)C(c2ccccc2)=C2CN3C(=O)N(CCc4ccccc4)C(=O)[C@]3(Cc3ccccc3)[C@H]21`, the “activity change, negative = inhibition” value was -14.9%.

As to `C[C@H]1C2=C3C(CC[C@H]4C(OCc5ccc(F)cc5C(F)(F)F)OC[C@](C)([C@@H]34)N(C(=O)OC(C)(C)C)C2)C(CO)C1CO` (some centres undefined), the Potency was 15.8 µM (active).

Regarding `O=C(NCCc1c[nH]c2ccccc12)[C@H]1C[C@@H]1[C@H](NP(=O)(c1ccccc1)c1ccccc1)c1ccccc1`, the Potency was 12.6 µM (active).

`COC(=O)C1CC1C(NC(=O)[C@@H]1CCCN1)c1ccccc1` (some centres undefined): the Potency was 15.8 µM (active).

For the compound `CCC/C=C(\CCC)C(NC(=O)c1ccc(C(F)(F)F)cc1)c1ccc(C(F)(F)F)cc1` (centres undefined), the “activity change, negative = inhibition” value is -16.4%.

Take `COC(=O)[C@H]1C[C@@H]1[C@H](NC(=O)c1cc(C)on1)c1ccccc1`: the Potency was 15.8 µM (active). The same measure, in the same setting: the figure for `COC(=O)[C@H]1C[C@@H]1[C@H](NC(=O)c1cnccn1)c1ccccc1` is 15.8 µM (active).
